Measurements: the supplement of paper PMC7411054

Experiments:
Conditions in all cases: treatment time: 24 h
A549-ACTB-RAB5A = experiment: phenotypically active (imaging signature differs from DMSO and reproducible) at any of 0.3-9 uM (binary (1 = active, 0 = inactive)); higher = active
Method in brief: (§1)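 Fifteen gene-edited A549, HepG2 and WPMY1 reporter lines (BFP segmentation plus GFP and RFP/FusionRed markers) were treated at 0.3, 1, 3 or 9 µM for 24 h, four wells each, then imaged live. Live-cell features per well were normalised to DMSO control wells. Deviation required ≥3 of 4 wells beyond the 95th percentile of DMSO Euclidean distances, and reproducibility required median replicate Pearson correlation above the 95th percentile of non-replicates. Phenotypic activity needed both criteria.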

A549-CANX-COX4 = experiment: as above
Method in brief: as §1

A549-GM130-SQSTM1 [1] = experiment: as above
Method in brief: as §1

A549-TP53BP1-CLTA = experiment: as above
Method in brief: as §1

A549-TUBA1B-RELA = experiment: as above
Method in brief: as §1

HepG2-ACTB-RAB5A = experiment: as above
Method in brief: as §1

HepG2-CANX-COX4 = experiment: as above
Method in brief: as §1

HepG2-GM130-SQSTM1 = experiment: as above
Method in brief: as §1

HepG2-TP53BP1-CLTA = experiment: as above
Method in brief: as §1

HepG2-TUBA1B-RELA = experiment: as above
Method in brief: as §1

WPMY1-ACTB-RAB5A = experiment: as above
Method in brief: as §1

WPMY1-CANX-COX4 = experiment: as above
Method in brief: as §1

WPMY1-GM130-SQSTM1 [2] = experiment: as above
Method in brief: as §1

WPMY1-TP53BP1-CLTA = experiment: as above
Method in brief: as §1

WPMY1-TUBA1B-RELA = experiment: as above
Method in brief: as §1

A549-GM130-SQSTM1 [3] = experiment: lowest phenotypically active concentration; higher = less potent
Method in brief: as §1

WPMY1-GM130-SQSTM1 [4] = experiment: as above
Method in brief: as §1

| SMILES | phenotypically active (A549-ACTB-RAB5A) | phenotypically active (A549-CANX-COX4) | phenotypically active (A549-GM130-SQSTM1 [1]) | phenotypically active (A549-TP53BP1-CLTA) | phenotypically active (A549-TUBA1B-RELA) | phenotypically active (HepG2-ACTB-RAB5A) | phenotypically active (HepG2-CANX-COX4) | phenotypically active (HepG2-GM130-SQSTM1) | phenotypically active (HepG2-TP53BP1-CLTA) | phenotypically active (HepG2-TUBA1B-RELA) | phenotypically active (WPMY1-ACTB-RAB5A) | phenotypically active (WPMY1-CANX-COX4) | phenotypically active (WPMY1-GM130-SQSTM1 [2]) | phenotypically active (WPMY1-TP53BP1-CLTA) | phenotypically active (WPMY1-TUBA1B-RELA) | lowest phenotypically active concentration (A549-GM130-SQSTM1 [3]) | lowest phenotypically active concentration (WPMY1-GM130-SQSTM1 [4]) |
| --- | --- | --- | --- | --- | --- | --- | --- | --- | --- | --- | --- | --- | --- | --- | --- | --- | --- |
| CC(C)N(CCCNC(=O)Nc1ccc(C(C)(C)C)cc1)C[C@H]1O[C@@H](n2ccc3c(N)ncnc32)[C@H](O)[C@@H]1O | 0 (inactive) | 0 (inactive) | 0 (inactive) | 0 (inactive) | 0 (inactive) | 1 (active) | 0 (inactive) | 1 (active) | 1 (active) | 1 (active) | 0 (inactive) | 0 (inactive) | 0 (inactive) | 0 (inactive) | 1 (active) |  |  |
| CCOc1ccc2nc(S(N)(=O)=O)sc2c1 [ethoxzolamide] | 0 (inactive) | 0 (inactive) | 0 (inactive) | 0 (inactive) | 0 (inactive) | 0 (inactive) | 0 (inactive) | 1 (active) | 0 (inactive) | 0 (inactive) | 0 (inactive) | 0 (inactive) | 0 (inactive) | 0 (inactive) | 0 (inactive) |  |  |
| CC(C)[C@@H](C)/C=C/[C@@H](C)[C@H]1CC[C@H]2C3=CC=C4C[C@@H](O)CC[C@]4(C)[C@H]3CC[C@]12C [Ergosterine] | 0 (inactive) | 0 (inactive) | 1 (active) | 0 (inactive) | 1 (active) | 0 (inactive) | 0 (inactive) | 1 (active) | 0 (inactive) | 0 (inactive) | 0 (inactive) | 0 (inactive) | 0 (inactive) | 0 (inactive) | 0 (inactive) | 9 µM |  |
| COc1ccc(S(=O)(=O)ON=C2C=C(C)C(=O)C(C)=C2)cc1 | 0 (inactive) | 0 (inactive) | 1 (active) | 0 (inactive) | 1 (active) | 0 (inactive) | 0 (inactive) | 0 (inactive) | 0 (inactive) | 0 (inactive) | 0 (inactive) | 0 (inactive) | 0 (inactive) | 0 (inactive) | 1 (active) | 9 µM |  |
| CCCCCCCCCCCCC/C=C/[C@H](O)[C@H](N)CO [D-erythro-Sphingosine (synthetic)] | 0 (inactive) | 0 (inactive) | 1 (active) | 0 (inactive) | 0 (inactive) | 0 (inactive) | 0 (inactive) | 0 (inactive) | 0 (inactive) | 0 (inactive) | 0 (inactive) | 0 (inactive) | 1 (active) | 0 (inactive) | 0 (inactive) | 9 µM | 9 µM |
| O=C(Nc1ccccc1)N1CCN(c2nc(-c3ccccc3)ns2)CC1 | 0 (inactive) | 0 (inactive) | 0 (inactive) | 0 (inactive) | 0 (inactive) | 0 (inactive) | 1 (active) | 0 (inactive) | 1 (active) | 1 (active) | 0 (inactive) | 0 (inactive) | 1 (active) | 0 (inactive) | 0 (inactive) |  | 9 µM |
